PubChem BioAssay (EPA / NIEHS)
Results filed as inconclusive are left out. The source made the active and inactive calls. Rule for the calls, unless noted: active = hit-call score of the fitted dose curve at least 0.9, where 1 is the maximum; inactive = score below 0.9.

What was measured:
[1] = target: human Retinoid X Receptor beta (RXRb), RXRB (gene 6257) (UniProt P28702); experiment: ATG_RXRb_TRANS: Attagene TRANS-FACTORIAL HepG2 Assay for human Retinoid X Receptor beta (RXRb) (AID 2283013; active = hit-call score of the fitted dose curve at least 0.9, where 1 is the maximum)
How it was run: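 Multiplexed TRANS reporter assay in HepG2; 24 h dosing; reporter mRNA by RT-PCR/CE fluorescence; gain-of-signal relative to DMSO.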

[2] = target: human Thyroid Receptor alpha (THRa1), THRA (gene 7067) (UniProt P10827); experiment: ATG_THRa1_TRANS: Attagene TRANS-FACTORIAL HepG2 Assay for human Thyroid Receptor alpha (THRa1) (AID 2283014; active = hit-call score of the fitted dose curve at least 0.9, where 1 is the maximum)
How it was run: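 Measured here is mRNA from a GAL4-UAS reporter in transfected HepG2 cells carrying a Gal4-fused receptor, 24 h post-dose. DMSO served as negative control and baseline.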

[3] = read-out: E-selectin (Homo sapiens) (UniProt P16581); experiment: BSK_3C_Eselectin: BioMAP Diversity Plus: 3C Assay for Eselectin Biomarker Activity (AID 2283015); conditions: primary human endothelial cells (HUVEC); actives raise or lower the signal
How it was run: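 Endpoint derived by bidirectional fitting against DMSO vehicle; signal is ELISA-detected E-selectin from primary HUVEC at 24 h post-dosing, with parallel SRB staining (0.1% SRB, 560 nm) flagging cytotoxicity.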

[4] = read-out: Monocyte Chemoattractant Protein-1 (MCP1), CCL2 (gene 6347); experiment: BSK_3C_MCP1: BioMAP Diversity Plus: 3C Assay for Monocyte Chemoattractant Protein-1 (MCP1) Biomarker Activity (AID 2283017); conditions: primary human endothelial cells (HUVEC); actives raise or lower the signal
How it was run: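 Using human vascular primary endothelium, researchers measured MCP-1 by ELISA 24 h after treatment, with DMSO serving as negative control for bidirectional fitting.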

[5] = read-out: Monocyte Chemoattractant Protein-1 (MCP1), CCL2 (gene 6347); experiment: BSK_4H_MCP1: BioMAP Diversity Plus: 4H Assay for Monocyte Chemoattractant Protein-1 (MCP1) Biomarker Activity (AID 2283018); conditions: primary human endothelial cells (HUVEC); actives raise or lower the signal
How it was run: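 Readout: MCP-1 ELISA on compound-treated HUVEC, sampled 24 h post-dosing. Baseline and negative control DMSO; bidirectional fit. Overt toxicity checked alongside by sulforhodamine B protein staining at time of biomarker measurement.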

[6] = read-out: Human Leukocyte Antigen - DR isotype (HLADR), HLA-DRA (gene 3122); experiment: BSK_3C_HLADR: BioMAP Diversity Plus: 3C Assay for Human Leukocyte Antigen - DR isotype (HLADR) Biomarker Activity (AID 2283019); conditions: primary human endothelial cells (HUVEC); actives raise or lower the signal
How it was run: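 Compound added to primary HUVEC cultures, 24 h incubation, then HLA-DR determined by ELISA; endpoint derived by bidirectional fitting relative to DMSO negative control.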

[7] = read-out: Interleukin-8 (IL8), CXCL8 (gene 3576); experiment: BSK_3C_IL8: BioMAP Diversity Plus: 3C Assay for Interleukin-8 (IL8) Biomarker Activity (AID 2283020); conditions: primary human endothelial cells (HUVEC); actives raise or lower the signal
How it was run: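 Human vascular endothelial cells (umbilical vein) in the 3C system; IL-8 level detected by ELISA at 24 h post-dose, with DMSO as baseline.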

[8] = read-out: Monokine induced gamma interferon (MIG), CXCL9 (gene 4283); experiment: BSK_3C_MIG: BioMAP Diversity Plus: 3C Assay for Monokine induced gamma interferon (MIG) Biomarker Activity (AID 2283021); conditions: primary human endothelial cells (HUVEC); actives raise or lower the signal;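 for AC50: MIG protein level measured by immunoassay in the treated endothelial cultures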
How it was run: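 After 24 h of treatment, human umbilical vein endothelial cultures (3C system) had their MIG biomarker level determined by ELISA, with DMSO serving as negative control.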

[9] = target: human Vitamin D Receptor (VDR), VDR (gene 7421) (UniProt P11473); experiment: ATG_VDR_TRANS: Attagene TRANS-FACTORIAL HepG2 Assay for human Vitamin D Receptor (VDR) (AID 2283022; active = hit-call score of the fitted dose curve at least 0.9, where 1 is the maximum)
How it was run: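 Multiplexed TRANS reporter in HepG2; 24 h treatment; reporter mRNA by RT-PCR plus capillary electrophoresis; upregulation scored relative to DMSO.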

[10] = BSK_3C_SRB: Viability Assessment in the BioMAP Diversity Plus: 3C Assay (AID 2283023); conditions: primary human endothelial cells (HUVEC);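 note: cells read 24 h after compound dosing; fitted both ways against DMSO so a hit may be signal rise or drop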
How it was run: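 Overt cytotoxicity is gauged in parallel confluent HUVEC cultures by SRB total-protein staining at the time of biomarker measurement, 24 h after dosing. Gain or loss of signal is fitted versus DMSO.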

[11] = read-out: Matrix Metallopeptidase 1 (MMP1), MMP1 (gene 4312); experiment: BSK_BE3C_MMP1: BioMAP Diversity Plus: BE3C Assay for Matrix Metallopeptidase 1 (MMP1) Biomarker Activity (AID 2283024); conditions: primary human bronchial epithelial cells; actives raise or lower the signal
How it was run: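 Dose cells, wait 24 h, run MMP1 ELISA; cells are human bronchial epithelial primaries. Both increases and decreases relative to DMSO counted.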

[12] = BSK_3C_Vis: BioMAP Diversity Plus: 3C Assay for Morphology Visualization (AID 2283025); conditions: primary human endothelial cells (HUVEC);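 note: fitted both ways so gain or loss versus DMSO counts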;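 for AC50: light microscopy image of cell morphology used as background control; cells imaged 24 h after dosing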
How it was run: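 Endothelial cells from human umbilical vein were treated with test chemicals for 24 h and inspected by light microscopy for changes in cell conformation.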

[13] = read-out: Pselectin, SELP (gene 6403); experiment: BSK_4H_Pselectin: BioMAP Diversity Plus: 4H Assay for Pselectin Biomarker Activity (AID 2283026); conditions: primary human endothelial cells (HUVEC); actives raise or lower the signal
How it was run: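 Human vascular endothelium from umbilical vein; P-selectin measured by ELISA at 24 h post-dose, with cytotoxicity checked by sulforhodamine B total-protein staining in parallel cultures (0.1% SRB after 10% TCA fixation, read at 560 nm).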

[14] = BSK_4H_SRB: Viability Assessment in the BioMAP Diversity Plus: 4H Assay (AID 2283027); conditions: primary human endothelial cells (HUVEC);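 note: cells exposed to compound for 24 h before staining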
How it was run: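 Absorbance at 560 nm of SRB-stained total protein served as the viability read-out in confluent primary human umbilical vein endothelium 24 h after chemical treatment. Curves were fitted bidirectionally against DMSO as negative control.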

[15] = BSK_BE3C_SRB: Viability Assessment in the BioMAP Diversity Plus: BE3C Assay (AID 2283028); conditions: primary human bronchial epithelial cells;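 note: measured 24 h after chemical dosing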;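 for AC50: fitted both ways so AC50 may mark signal gain or loss versus DMSO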
How it was run: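 SRB total-protein staining (0.1%, after TCA fixation) of chemically dosed human bronchial epithelial primary cells at 24 h; DMSO serves as the negative control for bidirectional curve fitting.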

[16] = read-out: Thrombomodulin, THBD (gene 7056); experiment: BSK_3C_Thrombomodulin: BioMAP Diversity Plus: 3C Assay for Thrombomodulin Biomarker Activity (AID 2283029); conditions: primary human endothelial cells (HUVEC); actives raise or lower the signal
How it was run: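 Thrombomodulin ELISA, human primary HUVEC, 24 h post-dose; data fitted in both directions relative to DMSO.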

[17] = read-out: Urokinase-type plasminogen activator receptor (uPAR), PLAUR (gene 5329); experiment: BSK_4H_uPAR: BioMAP Diversity Plus: 4H Assay for Urokinase-type plasminogen activator receptor (uPAR) Biomarker Activity (AID 2283030); conditions: primary human endothelial cells (HUVEC); actives raise or lower the signal
How it was run: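 Endpoint derived via bidirectional curve fitting against DMSO baseline; readout was ELISA detection of uPAR on umbilical vein endothelial cells at 24 h post-treatment, with SRB-stained parallel cultures assessing cytotoxicity.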

[18] = read-out: Vascular endothelial growth factor receptor 2 (Homo sapiens) (UniProt P35968); experiment: BSK_4H_VEGFRII: BioMAP Diversity Plus: 4H Assay for Vascular endothelial growth factor receptor 2 (VEGFR2) Biomarker Activity (AID 2283031); conditions: primary human endothelial cells (HUVEC); actives raise or lower the signal
How it was run: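 In this multiplexed HUVEC system, biomarker ELISA was performed after 24 h chemical exposure. Parallel SRB staining (TCA fixation, 560 nm) tracked cytotoxicity; DMSO served as baseline.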

[19] = read-out: Interleukin-1 alpha (IL1a), IL1A (gene 3552); experiment: BSK_BE3C_IL1a: BioMAP Diversity Plus: BE3C Assay for Interleukin-1 alpha (IL1a) Biomarker Activity (AID 2283016); conditions: primary human bronchial epithelial cells; actives raise or lower the signal
How it was run: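 Cultures of primary human bronchial epithelial cells receive test chemical. After 24 h, IL-1a is quantified by ELISA, while parallel wells are fixed in TCA and SRB-stained for total protein. Changes in either direction are fitted relative to DMSO.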

[20] = target: Retinoic acid receptor RXR-alpha (Homo sapiens) (UniProt P19793); experiment: ATG_RXRa_TRANS: Attagene TRANS-FACTORIAL HepG2 Assay for human Retinoid X Receptor alpha (RXRa) (AID 2283012; active = hit-call score of the fitted dose curve at least 0.9, where 1 is the maximum)
How it was run: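 Cells (HepG2) carried transiently transfected GAL4-responsive reporter units. Following a 24 h chemical incubation, reporter mRNA induction was read via RT-PCR fragment analysis; DMSO served as negative control and baseline.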

Measured: AC50

Chain of E-selectin (Homo sapiens) (P16581 whole entry, looked up): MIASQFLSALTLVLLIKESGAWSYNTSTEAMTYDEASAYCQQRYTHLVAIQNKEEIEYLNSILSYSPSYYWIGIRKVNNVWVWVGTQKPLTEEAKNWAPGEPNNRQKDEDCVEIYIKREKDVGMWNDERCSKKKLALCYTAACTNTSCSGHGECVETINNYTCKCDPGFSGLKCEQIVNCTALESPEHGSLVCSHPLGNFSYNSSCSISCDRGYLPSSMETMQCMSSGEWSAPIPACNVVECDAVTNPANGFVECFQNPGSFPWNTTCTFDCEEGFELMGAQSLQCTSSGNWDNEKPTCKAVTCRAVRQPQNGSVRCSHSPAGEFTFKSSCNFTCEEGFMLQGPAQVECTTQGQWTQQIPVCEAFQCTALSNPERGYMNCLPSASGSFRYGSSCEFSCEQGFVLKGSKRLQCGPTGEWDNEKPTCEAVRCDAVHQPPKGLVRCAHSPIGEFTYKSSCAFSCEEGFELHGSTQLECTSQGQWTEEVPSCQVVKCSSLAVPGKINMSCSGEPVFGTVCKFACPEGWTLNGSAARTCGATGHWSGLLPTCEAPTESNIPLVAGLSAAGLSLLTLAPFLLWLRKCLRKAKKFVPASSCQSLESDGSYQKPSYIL
Chain of human Vitamin D Receptor (VDR), VDR (gene 7421) (P11473 whole entry, looked up): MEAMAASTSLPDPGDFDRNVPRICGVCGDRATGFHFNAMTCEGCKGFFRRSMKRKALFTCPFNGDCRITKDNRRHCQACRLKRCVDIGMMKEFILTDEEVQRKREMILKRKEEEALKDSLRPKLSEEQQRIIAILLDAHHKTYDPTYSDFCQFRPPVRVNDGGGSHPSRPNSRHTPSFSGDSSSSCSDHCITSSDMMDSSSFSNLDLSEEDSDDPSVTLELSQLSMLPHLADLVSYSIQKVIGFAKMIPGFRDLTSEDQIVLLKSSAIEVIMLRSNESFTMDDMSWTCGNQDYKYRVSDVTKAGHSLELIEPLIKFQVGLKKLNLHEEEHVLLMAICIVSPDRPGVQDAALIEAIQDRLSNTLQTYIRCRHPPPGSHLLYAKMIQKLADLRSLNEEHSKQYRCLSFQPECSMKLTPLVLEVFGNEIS
Chain of human Retinoid X Receptor beta (RXRb), RXRB (gene 6257) (P28702 whole entry, looked up): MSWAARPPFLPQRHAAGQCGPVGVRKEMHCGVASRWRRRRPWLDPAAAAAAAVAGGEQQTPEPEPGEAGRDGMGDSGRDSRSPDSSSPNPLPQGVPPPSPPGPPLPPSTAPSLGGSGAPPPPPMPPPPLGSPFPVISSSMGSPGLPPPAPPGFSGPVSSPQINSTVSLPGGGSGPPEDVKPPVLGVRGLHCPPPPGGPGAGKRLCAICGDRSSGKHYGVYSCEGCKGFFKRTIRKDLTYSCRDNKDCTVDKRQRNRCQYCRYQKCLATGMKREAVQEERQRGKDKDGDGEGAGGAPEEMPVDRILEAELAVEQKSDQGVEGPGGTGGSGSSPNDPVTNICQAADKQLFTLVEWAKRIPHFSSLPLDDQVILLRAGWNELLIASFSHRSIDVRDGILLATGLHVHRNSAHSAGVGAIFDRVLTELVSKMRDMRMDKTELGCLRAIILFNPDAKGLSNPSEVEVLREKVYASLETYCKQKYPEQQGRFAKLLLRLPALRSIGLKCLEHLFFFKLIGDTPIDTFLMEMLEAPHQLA
Chain of human Thyroid Receptor alpha (THRa1), THRA (gene 7067) (P10827 whole entry, looked up, the tested form may be a part): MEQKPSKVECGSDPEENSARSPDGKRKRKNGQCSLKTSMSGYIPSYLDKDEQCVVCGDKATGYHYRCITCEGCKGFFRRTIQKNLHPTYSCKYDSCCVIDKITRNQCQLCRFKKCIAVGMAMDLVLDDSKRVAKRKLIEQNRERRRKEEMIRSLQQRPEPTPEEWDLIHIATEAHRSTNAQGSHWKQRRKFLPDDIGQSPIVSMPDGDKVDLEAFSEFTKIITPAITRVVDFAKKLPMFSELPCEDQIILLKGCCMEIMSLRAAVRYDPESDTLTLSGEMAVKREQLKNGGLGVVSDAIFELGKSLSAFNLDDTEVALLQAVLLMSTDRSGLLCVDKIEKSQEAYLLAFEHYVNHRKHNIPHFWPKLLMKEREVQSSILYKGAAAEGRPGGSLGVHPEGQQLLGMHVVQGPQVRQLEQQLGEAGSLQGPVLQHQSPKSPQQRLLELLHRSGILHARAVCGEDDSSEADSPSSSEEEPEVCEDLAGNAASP
Chain of Retinoic acid receptor RXR-alpha (Homo sapiens) (P19793 whole entry, looked up, the tested form may be a part): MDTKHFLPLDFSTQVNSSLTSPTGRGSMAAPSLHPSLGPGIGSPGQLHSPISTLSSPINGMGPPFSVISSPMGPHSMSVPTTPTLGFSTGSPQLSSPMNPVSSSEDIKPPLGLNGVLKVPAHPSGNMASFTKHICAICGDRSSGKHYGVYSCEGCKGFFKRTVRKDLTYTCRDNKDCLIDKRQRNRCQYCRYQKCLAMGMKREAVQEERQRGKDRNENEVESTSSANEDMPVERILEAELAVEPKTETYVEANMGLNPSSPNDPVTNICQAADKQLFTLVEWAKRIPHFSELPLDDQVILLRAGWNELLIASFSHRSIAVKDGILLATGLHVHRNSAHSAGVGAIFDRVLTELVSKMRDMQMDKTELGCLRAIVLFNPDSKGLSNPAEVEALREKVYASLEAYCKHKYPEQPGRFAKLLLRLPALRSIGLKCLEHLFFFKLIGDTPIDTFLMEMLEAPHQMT

CCCCC(CC)COC(=O)CCCCC(=O)OCc1ccccc1 (stereo not drawn)
active: [1] 80.6 µM
not listed: [19] | [20]
inactive: all other assays above

COCC(C)O (stereo not drawn)
not listed: [14] | [15] | [20]
inactive: all other assays above

CCCCCCCCCCCCc1ccccc1S(=O)(=O)O
active: [1] 9.1 µM | [11] 28.8 µM | [12] 39 µM
not listed: [2] | [14] | [15] | [19]
inactive: all other assays above

CCCCOCCO
not listed: [1] | [9] | [14] | [15] | [20]
inactive: all other assays above

Cc1oc(-c2ccccc2)nc1CCOc1ccc(C[C@H](Nc2ccccc2C(=O)c2ccccc2)C(=O)O)cc1
inactive: [20] | [9] | [11] | [16] | [18]
active: [3] 31.1 µM | [4] 32.5 µM | [5] 20 µM | [6] 28.5 µM | [7] 28.5 µM | [8] 36.8 µM | [10] 14.9 µM | [12] 37.5 µM | [13] 32.9 µM | [15] 5.13 µM | [17] 15.6 µM

CC(=O)NC1(c2cccc(F)c2)CCN(CC[C@@]2(c3ccc(Cl)c(Cl)c3)CN(c3ccccc3)C(=O)CO2)CC1
active: [20] 49.7 µM | [2] 59.9 µM | [3] 30.7 µM | [4] 23.5 µM | [6] 24.9 µM | [7] 17.8 µM | [10] 21.6 µM | [12] 12.7 µM | [13] 20.4 µM | [17] 16.6 µM
inactive: [5] | [8] | [9] | [11] | [15] | [16] | [18]

CC1=C(/C=C/C(C)=C/C=C/C(C)=C/C(=O)O)C(C)(C)CCC1
active: [3] 20 µM | [6] 19.6 µM | [11] 0.854 µM | [13] 31.7 µM
not listed: [1] | [14] | [19] | [20]
inactive: all other assays above

CC(C)(C)CC(C)(C)c1ccc(O)c(-n2nc3ccccc3n2)c1
not listed: [15] | [20]
inactive: all other assays above
